Experimental data: PubChem BioAssay AID1259240 (Keith Lab, Institute of Cancer Science, University of …, 2017)
Unmarked numbers belong to inactive results. Calls of active or inactive are those of the source. No stated cut-off is given here; in the data, active means fold change mostly below about -2 (no sharp cut-off); inactive means mostly above about -1.8.

assay: TERT promoter activity modulators, primary screen, cell-based, luciferase reporter, human (AID 1259240); settings: A2780 TERT promoter luciferase reporter, 16 h; at 20 µM, fold versus average of vehicle-only wells

**Q.** For `CCOC(=O)c1c(CN2CCOCC2)oc2ccc(OC)cc12`, which fold change is on record?
**A.** -1.29

**Q.** Which fold change does the source give for `Cc1nc2cc(-c3cccc(F)c3)nn2c(C)c1CCC(=O)N1CCc2ccccc21` here?
**A.** -2.84 (active)

**Q.** Which fold change does the source give for `COc1ccc(S(=O)(=O)NC(C)(C)C)cc1-c1nnc2c3ccccc3c(C)nn12` here?
**A.** -1.62

**Q.** With `c1ccc(-c2nnc3ccc(NCCCN4CCc5ccccc5C4)nn23)cc1` as the compound, how does the fold change read?
**A.** -1.21

**Q.** Which fold change does the source give for `O=C(Cn1c(=O)oc2cc(S(=O)(=O)N3CCc4ccccc43)ccc21)NC1CCCC1` here?
**A.** -1.1

**Q.** Which fold change does the source give for `Cn1c(=O)c2c(SCC(=O)Nc3ccc([N+](=O)[O-])cc3)nc(-c3ccc(F)cc3)nc2n(C)c1=O` here?
**A.** 1.08

**Q.** Which fold change does the source give for `Nc1nc(SCC(=O)NCCCN2CCOCC2)nc2sc3c(c12)CCC3` here?
**A.** -1.53

**Q.** With `Cn1c(=O)cc(SCC(=O)Nc2nc3ccccc3[nH]2)c2ccccc21` as the compound, how does the fold change read?
**A.** -1.01

**Q.** For `CN1CCc2c(sc3c2C(=O)NC(c2cccc(Cl)c2Cl)N3)C1` (centres undefined), which fold change is on record?
**A.** -1.43

**Q.** For `COc1ccc(Br)cc1/C=c1\sc2nc(-c3ccco3)nn2c1=O`, which fold change is on record?
**A.** 1.22

**Q.** Which fold change does the source give for `O=C(Nc1ccc(F)cc1)C(=O)Nc1ccc2nc3n(c(=O)c2c1)CCCCC3` here?
**A.** -1.07

**Q.** For `CNC(=O)CN1C(=O)COc2ccc(S(=O)(=O)N3CCOCC3)cc21`, which fold change is on record?
**A.** -1.1

**Q.** Which fold change does the source give for `O=C1OC(Nc2ccc(F)cc2)c2ccccc21` (centres undefined) here?
**A.** -1.21

**Q.** With `CC1(C)CC(=O)c2sc(NC(=O)C(C)(C)C)nc2C1` as the compound, how does the fold change read?
**A.** 1.32

**Q.** With `CCN1CCN(CCNc2cc(C)nc3c(-c4ccc(OC)c(OC)c4)c(C)nn23)CC1` as the compound, how does the fold change read?
**A.** -1.31

**Q.** With `CC(C)Cc1cc(C(=O)Nc2cnn(Cc3ccc(F)cc3)c2)no1` as the compound, how does the fold change read?
**A.** -1.44

**Q.** Which outcome does the source give for `CCOC(=O)CSc1nnc(-c2c[nH]c3ccccc23)n1C` here?
**A.** inactive

**Q.** For `CCCC1=NN2C(=N)/C(=C\c3ccc(SCc4ccco4)o3)C(=O)N=C2S1`, which fold change is on record?
**A.** -1.68

**Q.** With `Cn1c(-c2ccc(N)cc2)nc2cc(N)ccc21` as the compound, how does the fold change read?
**A.** -1.51

**Q.** For `Fc1ccc(OCc2nc(-c3ccc(-n4cccc4)cc3)no2)cc1`, which fold change is on record?
**A.** -1.22

**Q.** With `Oc1oc(-c2ccccc2)nc1C=Nc1ccc(Cl)c2cccnc12` as the compound, how does the outcome read?
**A.** inactive

**Q.** Which fold change does the source give for `COC(=O)c1ccc(-c2ccc(/C=C3/NC(=O)N(c4ccccc4)C3=O)o2)cc1` here?
**A.** -2.59 (active)

**Q.** Which fold change does the source give for `O=C(CSc1nnc(Cc2cc(=O)[nH]c(=O)[nH]2)n1-c1ccc(Cl)cc1)c1ccccc1` here?
**A.** -1.09

**Q.** With `O=C(Nc1ccc(S(=O)(=O)N2CCCC2)cc1)C1c2ccccc2Oc2ccccc21` as the compound, how does the fold change read?
**A.** -1.83

**Q.** With `CN(CC(=O)NCC1CCCO1)S(=O)(=O)c1ccc2c(c1)c(=O)n(C)c(=O)n2C` (centres undefined) as the compound, how does the fold change read?
**A.** 1.06

**Q.** With `O=C(CCSCCc1ccccn1)Nc1nccs1` as the compound, how does the fold change read?
**A.** 1.07

**Q.** For `N=C1C(c2nc3ccccc3c(=O)[nH]2)=C(O)CN1c1ccc(Cl)c(Cl)c1`, which outcome is on record?
**A.** active

**Q.** Which fold change does the source give for `Cc1ccc(-c2nc3ccccc3n3cc4c(=O)n(C)c(=O)n(C)c4c23)cc1` here?
**A.** -1.32

**Q.** With `O=C(O)CSc1nc(-c2cccs2)cc(C(F)(F)F)n1` as the compound, how does the fold change read?
**A.** -1.48

**Q.** Which fold change does the source give for `C=CCOc1cccc(C2c3c(oc4ccccc4c3=O)C(=O)N2c2nc(C)c(C(C)=O)s2)c1` (centres undefined) here?
**A.** 1.02

**Q.** For `COc1cccc(/C=c2\sc3nc(=O)c(Cc4ccc(Cl)cc4)nn3c2=O)c1OC`, which fold change is on record?
**A.** -1.08

**Q.** Which fold change does the source give for `COc1ccccc1C(=O)[C@H]1C(=O)N[C@@]2(C)C[C@@H]1c1cccc(OC)c1O2` here?
**A.** -1.16

**Q.** For `O=C(Nc1ccc(C(F)(F)F)cc1)C1CCCN1S(=O)(=O)c1cccc2nsnc12` (centres undefined), which fold change is on record?
**A.** -1.19

**Q.** With `CCc1cc(C)cc(OCC(O)Cn2cnc3ccccc32)c1` (centres undefined) as the compound, how does the fold change read?
**A.** -1.77

**Q.** With `Cc1sc(-c2c(C#N)c(N)nc3c2CCCC3)cc1Br` as the compound, how does the fold change read?
**A.** -4.77 (active)

**Q.** For `CC(=O)c1cc2c(cc1NC(=O)c1cc(C)nn1-c1ccccc1)OCO2`, which fold change is on record?
**A.** -1.17

**Q.** With `O=C(NCc1ccccn1)c1cccn2c(=O)c3c4c(sc3nc12)CCCC4` as the compound, how does the fold change read?
**A.** -1.8

**Q.** With `Cn1c(=O)c(=O)n(C)c2cc(S(=O)(=O)N3CCCC3C(=O)Nc3nccs3)ccc21` (centres undefined) as the compound, how does the fold change read?
**A.** 1.15

**Q.** For `CSc1ccc(-c2nc3sccn3c2Nc2ccccc2)cc1`, which fold change is on record?
**A.** -1.05
